Results filed as inconclusive are left out. Calls of active or inactive are those of the source. Unless noted, no cut-off is given here; in the data, nearly all actives have AC50 up to about 26 µM.

Assay [1] is described as follows: viability loss in pontine glioma line – cell-based, SU-DIPG-XVII, MIPE5.0, CellTiter-Glo, qHTS, dose response (AID 1347060).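 For AC50: cells exposed to compound for 48 hours before viability readout.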 The conditions noted are these: CellTiter-Glo ATP luminescence.
Assay [2] is described as follows: viability loss in pontine glioma line – cell-based, SU-DIPG-XIII, MIPE5.0, CellTiter-Glo, qHTS, dose response (AID 1347064; cut-off not given, nearly all actives have AC50 up to about 23 µM;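 for AC50: cells exposed to compound for 48 hours before the viability read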). The conditions noted are these: CellTiter-Glo ATP luminescence.
Assay [3] can be described thus: viability loss in pontine glioma line – cell-based, SU-DIPG-XXV, MIPE5.0, CellTiter-Glo, qHTS, dose response (AID 1347065).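 Note: cells exposed to compound for 48 hours before ATP readout.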 The conditions noted are these: CellTiter-Glo ATP luminescence. For orientation: ATP-based viability assays read luminescence as a measure of living cells.
A short description of assay [4]: JHH-DIPG-1 glioma cell viability, MIPE5.0 library, CellTiter-Glo luminescence, qHTS (AID 1347067).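 Note: cells exposed to compound for 48 hours before readout.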 The conditions noted are these: JHH-DIPG-1 glioma viability, CellTiter-Glo ATP luminescence.
The nature of assay [5]: growth inhibition of DIPG cells – cell-based, MIPE5.0 library, qHTS (AID 1347068; cut-off not given, nearly all actives have IC50 up to about 30 µM;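 for IC50: cells exposed to compound for 48 hours before viability readout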). The conditions noted are these: SU-DIPG-XXV viability. On the technique in general: qHTS replaces the single test concentration by a dilution series.
Assay [6] can be described thus: viability loss with induced miR-34 in A549 – imaging, A549 dox-inducible miR-34, nuclei and caspase counts, primary screen (AID 1347080;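 active = compounds whose cell count with miR-34 switched on is under 0.7 times the count with it off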). As to conditions: A549 miR-34 inducible, Hoechst nuclei count, 48 h.
The nature of assay [7]: MELAS cybrid and Rieske KO viability enhancers – cell-based, MELAS cybrids, Rieske KO mouse fibroblasts, CellTiter-Glo, primary screen (AID 1508586;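 active = mean z-score across replicates of 1.96 or higher in either the MELAS or the Rieske mutant cell line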;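 note: z relative to plate mean and SD of compound and empty wells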). The conditions noted are these: low glucose.
The nature of assay [8]: growth inhibition, single agent or in combination, cell-based, chromothripsis tumors, cisplatin or BGB combos (AID 1671449; in the data active = inhibition above about 80%;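 note: cells exposed for 96 hours; 0% = vehicle DMSO and 100% = killing by high DMSO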). As to conditions: LFS_MB_P medulloblastoma cells.
A short description of assay [9]: growth inhibition, single agent and combos, cell-based, chromothripsis tumors, cisplatin or BGB combos (AID 1671450; in the data active = inhibition above about 80%;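 note: cells exposed to compound for four days; 0% = vehicle DMSO and 100% = cell killing by high DMSO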). The conditions noted are these: HDN33 neuroblastoma cells, stronger effect = higher value.
A short description of assay [10]: growth inhibition, single agents and combos, ICB984, cell-based, cisplatin or BGB combos, synergistic combos for chromothripsis tumors (AID 1671451; call rule not given here;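 note: cells exposed for 96 hours before readout; 0% = vehicle DMSO and 100% = killing by high DMSO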). The conditions noted are these: ICB984 medulloblastoma cells, drug combinations, stronger effect = higher value.
A short description of assay [11]: growth inhibition, single agents and combos, LFS_MB_1R, cell-based, cisplatin or BGB combos, synergistic combos for chromothripsis tumors (AID 1671452; in the data active = inhibition above about 80%;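 note: cells exposed for 96 hours before readout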). As to conditions: LFS_MB_1R medulloblastoma cells, stronger effect = higher value.
Assay [12] in a line: growth inhibition, single agents and combos, HTB85, cell-based, BGB or cisplatin IC20 combos, synergistic combos for chromothripsis tumors (AID 1671453; in the data active = inhibition above about 80%;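 note: cells exposed for 96 hours before readout; 0% = vehicle DMSO and 100% = high DMSO killing control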). The conditions noted are these: HTB85 osteosarcoma cells, drug combinations, stronger effect = higher value.
The nature of assay [13]: growth inhibition, single agents and combos, CRL2098, cell-based, BGB or cisplatin IC20 combos, synergistic combos for chromothripsis tumors (AID 1671454; in the data active = inhibition above about 80%;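 note: cells exposed for 96 h before readout; 0% = vehicle DMSO and 100% = killing by high DMSO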). As to conditions: CRL2098 osteosarcoma cells, drug combinations, stronger effect = higher value.
The nature of assay [14]: growth inhibition, single agents and combos, HD-MB03, cell-based, BGB or cisplatin IC20 combos, synergistic combos for chromothripsis tumors (AID 1671455; in the data active = inhibition above about 83%;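 note: 0% = vehicle DMSO and 100% = high DMSO as cytotoxic control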). The conditions noted are these: HD-MB03 medulloblastoma cells, stronger effect = higher value.
Assay [15] can be described thus: growth inhibition, single agents and combos, UWB1.289, cell-based, BGB or cisplatin combos, synergistic combos for chromothripsis tumors (AID 1671456; in the data active = inhibition above about 80%;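 note: cells exposed to compound for four days; 0% = vehicle DMSO and 100% = killing by high DMSO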). The conditions noted are these: UWB1.289 ovarian carcinoma cells, stronger effect = higher value.
Assay [16] is described as follows: growth inhibition, MDA-MB-436, cell-based, BGB or cisplatin combos, synergistic combos for chromothripsis tumors (AID 1671458; call rule not given here;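 note: cells exposed for 96 hours; 0% = vehicle DMSO and 100% = killing by high DMSO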). As to conditions: MDA-MB-436 breast carcinoma growth inhibition, drug combinations, stronger effect = higher value.
A short description of assay [17]: BT084 cell growth, single and combined drugs, ICGC_MB145, cisplatin and BGB IC40 combos (AID 1671461; in the data active = inhibition above about 80%;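 note: cells exposed to drugs for 96 hours; 0% = vehicle DMSO and 100% = high DMSO full killing control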). The conditions noted are these: BT084 medulloblastoma cells, drug combinations, stronger effect = higher value.
Assay [18] in a line: RCMB18 cell growth, single agent and combined, cisplatin and BGB IC40 combos (AID 1671462; in the data active = inhibition above about 80%;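 note: cells exposed to compound for four days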). As to conditions: RCMB18 medulloblastoma cells, stronger effect = higher value.
Assay [19] can be described thus: CRL1545 cell growth, single agent and combined, cisplatin and BGB IC20 combos (AID 1671464; in the data active = inhibition above about 80%;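 note: cells exposed to compound for 96 hours before readout; 0% = vehicle DMSO and 100% = high DMSO killing control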). The conditions noted are these: CRL1545 osteosarcoma cells, stronger effect = higher value.
Setting [20] is: stronger effect = lower value, cell number ratio, induced over uninduced.
Where [21] appears, read: measured here: relative caspase fold change +Dox/-Dox.
[22] abbreviates: measured here: total cells with miR-34 induction, stronger effect = lower value.
Where [23] appears, read: measured here: total cells without miR-34 induction.
Where [24] appears, read: MELAS cybrid survival, CellTiter-Glo 48 h, stronger effect = higher value.
Setting [25] is: Rieske KO mouse fibroblast survival, CellTiter-Glo 72 h.
Where [26] appears, read: measured here: combination with BGB IC40, at 0.05 µM.
Where [27] appears, read: measured here: with BGB IC20 combination, at 0.5 µM.
The mark [28] stands for this setting: measured here: with cisplatin IC20 combination, at 0.5 µM.
[29] abbreviates: measured here: combination with cisplatin, at 0.5 µM.

For `COc1ccccc1C(=O)Nc1cc2c(cc1N1CCNC[C@H]1C)n(C)c(=O)n2C`, the outcome in assay [1], in assay [2], in assay [3], in assay [4] and in assay [5] was inactive.
For orientation: AC50 means the midpoint of the concentration-response curve, whichever way the signal moves. As a reminder, the IC50 is the point on the concentration scale where inhibition reaches its midpoint. For `COc1cc(N2CCC(N(C)C)CC2)ccc1Nc1ncc(Cl)c(Nc2ccccc2P(C)(C)=O)n1`, the AC50 was 1050 nM (active) in assay [1], 934 nM (active) in [2], 417 nM (active) in assay [3] and 1660 nM (active) in assay [4]. In [5], the IC50 was 1860 nM (active). For the same compound, the fold change in assay [6] (setting [20]) is 1.01 (inactive); in assay [6] (setting [21]), 0.883. Besides, the cell count in [6] (setting [22]) was 1590; in [6] (setting [23]), 1580. Also, the z-score in assay [7] (setting [24]) was 3.7 (active); in assay [7] (setting [25]) it was -0.471.
Take `Cc1cc(C)cc(NC(=O)Cc2ccc(OC(C)(C)C(=O)O)cc2)c1`: the outcome in [1], in [2], in assay [3], in [4] and in assay [5] was inactive. In addition, the fold change is 0.94 (inactive) in [6] (setting [20]) and 0.66 in [6] (setting [21]). For the same compound, the cell count in [6] (setting [22]) amounted to 8990; in assay [6] (setting [23]), 9560. The results for the z-score in assay [7] (setting [24]) and in assay [7] (setting [25]) were -0.243 (inactive) and -0.194, respectively.
The term inhibition denotes the drop in the measured response relative to a control, in per cent. For `COc1ccc(C(=O)C2CCN(CC(=O)N(Cc3nc4c(c(=O)[nH]3)COCC4)CC3CC3)CC2)cc1`, the compound was called inactive in [1], in assay [2], in assay [3], in assay [4] and in assay [5]. The inhibition is -26.8% (inactive) in assay [8] (at 0.5 µM, stronger effect = higher value); -22.7% in assay [8] (measured here: combination with BGB IC20, at 0.005 µM); -42.7% in [8] (measured here: combination with BGB IC40, at 0.005 µM); -55.1% in [8] (setting [26]); -22.8% in assay [8] (measured here: combination with cisplatin, at 0.5 µM, stronger effect = higher value); -44.7% in [8] (measured here: combination with cisplatin, at 5 µM, stronger effect = higher value). Besides, the inhibition was -14.7% in [9] (BGB combo, at 5 µM); 19.2% (inactive) in assay [9] (at 0.5 µM); 9.88% in [9] (cisplatin combo, at 5 µM); 15.5% in assay [9] (setting [27]); 24.9% in assay [9] (setting [28]); 15.7% in [9] (single agent, at 5 µM). Further, the inhibition is -9.62% in assay [10] (BGB IC20 combo, at 0.005 µM); -29.7% in assay [10] (BGB IC40 combo, at 0.005 µM); -4.73% in [10] (BGB IC40 combo, at 0.05 µM); -22.8% (inactive) in [10] (at 0.5 µM); -10.1% in assay [10] (cisplatin combo, at 0.05 µM); -15% in assay [10] (cisplatin combo, at 0.5 µM). For the same compound, the inhibition in assay [10] (cisplatin combo, at 5 µM) is -26%; in assay [10] (measured here: 5 uM single agent, at 5 µM) it was -16%; in assay [11] (at 0.5 µM), -33% (inactive); in assay [11] (setting [26]), -55.7%; in assay [11] (setting [29]), -42.4%; in assay [11] (measured here: combination with cisplatin, at 5 µM), -67.1%. Also, the inhibition in [12] (at 0.5 µM) is 14.2% (inactive); in assay [12] (measured here: with BGB IC20, at 0.5 µM) it was 33.7%; in [12] (measured here: with BGB IC20, at 5 µM), 10.5%; in [12] (measured here: with cisplatin IC20, at 0.5 µM), -3.3%; in assay [12] (measured here: with cisplatin IC20, at 5 µM), 4.94%; in assay [12] (single agent, at 5 µM), 15.4%. Also, the inhibition in [13] (at 0.5 µM) is -25.5% (inactive); in assay [13] (measured here: combination with BGB at IC20, at 0.5 µM) it was -15.2%; in assay [13] (measured here: combination with cisplatin at IC20, at 0.5 µM), -29.9%; in [14] (at 0.5 µM), -6.43% (inactive); in assay [14] (measured here: combo with BGB at IC20, at 0.5 µM) it was -11.5%; in assay [14] (measured here: combo with cisplatin at IC20, at 0.5 µM), -4.57%. Besides, the inhibition was 0.15% (inactive) in assay [15] (at 0.5 µM); -7.89% in assay [15] (measured here: inhibition with BGB combination, at 0.05 µM); -13.7% in [15] (measured here: inhibition with cisplatin combination, at 0.05 µM); -12.3% (inactive) in [16] (at 0.5 µM); -9.1% in assay [16] (measured here: BGB combination, at 0.5 µM); -21.6% in assay [16] (measured here: BGB combination, at 5 µM). The inhibition in assay [16] (measured here: cisplatin combination, at 0.5 µM) was -32.8%; in assay [16] (measured here: cisplatin combination, at 5 µM), -17.8%; in [17] (at 0.5 µM) it was -24.2% (inactive); in [17] (cisplatin combination, at 0.5 µM), -30.1%; in [17] (cisplatin combination, at 5 µM), -190%; in assay [17] (measured here: BGB IC40 combination 0.05 uM, at 0.05 µM) it was -40%. Also, the inhibition in assay [17] (single agent, at 5 µM) is -16.6%; in assay [18] (at 0.5 µM), -19.3% (inactive); in assay [18] (cisplatin combo, at 5 µM), -12.1%; in assay [18] (measured here: BGB IC40 combination, at 0.05 µM), -3.95%; in assay [18] (setting [29]), -13.9%; in assay [18] (single agent, at 5 µM), 8.88%. For the same compound, the inhibition in assay [19] (at 0.5 µM) was 9.43% (inactive); in assay [19] (setting [27]), 5.59%; in assay [19] (setting [28]), 9.92%; in [19] (single agent, at 0.05 µM), -39.6%; in assay [19] (single agent, at 5 µM), -10.3%.
